From the supplement of paper PMC7595190
Values without a mark were called inactive.

System: MV4-11
Assay: CellTox Green cytotoxicity fluorescence relative to DMSO vehicle (fold of vehicle RFU); higher = more cell death (loss of membrane integrity), active = 2 or more
Method: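 Paediatric AML cell lines (MV4-11, CMK, Kasumi-1; 4x10^4 cells/well, 96-well) treated with single compounds from the Selleckchem apoptosis library at 0.01, 0.1 and 1 µM. Cytotoxicity was read with CellTox Green (RFU, Ex 485/Em 520) at 24, 48 and 72 h and normalised to the 0.1% DMSO vehicle. Normalised RFU >= 2 was taken as a successful, cell-killing treatment.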

Structure (SMILES) | CellTox Green cytotoxicity fluorescence (0.01 µM, 24 h) | CellTox Green cytotoxicity fluorescence (0.01 µM, 48 h) | CellTox Green cytotoxicity fluorescence (0.01 µM, 72 h) | CellTox Green cytotoxicity fluorescence (0.1 µM, 24 h) | CellTox Green cytotoxicity fluorescence (0.1 µM, 48 h) | CellTox Green cytotoxicity fluorescence (0.1 µM, 72 h) | CellTox Green cytotoxicity fluorescence (1 µM, 24 h) | CellTox Green cytotoxicity fluorescence (1 µM, 48 h) | CellTox Green cytotoxicity fluorescence (1 µM, 72 h)
COc1ccc2c(c1)/C(=C/c1cnc[nH]1)C(=O)N2 | 0.929 | 0.92 | 0.921 | 0.92 | 0.94 | 0.941 | 0.987 | 1.03 | 1.05
COc1cc(C)[nH]c(=O)c1CNC(=O)c1c(C)n([C@H](C)C2CCOCC2)c2ccccc12 | 0.942 | 0.94 | 0.941 | 0.942 | 0.951 | 0.957 | 0.942 | 0.936 | 0.948
Cn1c(COP(=O)(NCCBr)NCCBr)cnc1[N+](=O)[O-] | 0.981 | 0.971 | 0.974 | 0.97 | 0.983 | 1.04 | 0.97 | 1.38 | 2.79 (active)
Cc1cc2c(C(C)C)c(O)c(O)c(C=O)c2c(O)c1-c1c(C)cc2c(C(C)C)c(O)c(O)c(C=O)c2c1O | 0.979 | 1 | 1 | 1 | 1 | 0.993 | 0.973 | 0.959 | 1.02
